Screening data from PubChem.
A selection: hits, their analogues and other compounds. The true share with any hit is near 10%.
GPT2 inh: Primary qHTS assay for inhibitors of Glutamate pyruvate transaminase 2 (GPT2); Recombinant GPT2, coupled pyruvate oxidase/HRP Amplex Red fluorescence; Potency, µM (titrated, usually from 57.7 µM), for inactives: top-dose activity change, negative = inhibition, actives largely listed as inhibitors; hit rate 0.25% among 100,000; also: nearly all actives have a fitted effect of over 60% in size
Target sequence (Q8TD30 whole entry, looked up): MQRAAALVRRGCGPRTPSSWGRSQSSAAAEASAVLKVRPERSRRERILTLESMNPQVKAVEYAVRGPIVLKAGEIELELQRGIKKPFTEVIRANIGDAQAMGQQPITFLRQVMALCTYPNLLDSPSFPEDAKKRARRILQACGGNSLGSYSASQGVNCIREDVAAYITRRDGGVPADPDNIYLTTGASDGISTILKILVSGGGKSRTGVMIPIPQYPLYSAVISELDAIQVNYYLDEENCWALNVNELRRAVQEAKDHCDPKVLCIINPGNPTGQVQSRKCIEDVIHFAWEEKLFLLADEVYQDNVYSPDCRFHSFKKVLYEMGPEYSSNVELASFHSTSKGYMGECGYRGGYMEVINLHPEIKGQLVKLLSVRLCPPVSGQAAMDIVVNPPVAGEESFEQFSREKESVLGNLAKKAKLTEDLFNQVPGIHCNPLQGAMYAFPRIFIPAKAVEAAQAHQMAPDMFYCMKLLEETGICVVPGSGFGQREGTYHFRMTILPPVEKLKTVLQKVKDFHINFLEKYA
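Recombinant GPT2 (10ng/uL) with 250uM a-KG and 2mM L-alanine, 30 min at room temperature, in HEPES pH 7.5 buffer. Pyruvate detected by pyruvate oxidase/HRP/Amplex Red fluorescence after 30 min in the dark; AOA (50uM) as positive control.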
Luciferase inh: Firefly luciferase inhibition profiling of diverse chemical library using quantitative high-throughput screening. Potency, µM (titrated, usually from 115 µM), actives largely listed as inhibitors. Luciferin 4-monooxygenase (Photinus pyralis), P08659. purified P. pyralis luciferase, luminescence, biochemical. hit rate 2.5% among 76,000. AID 1347043, 2019; also: nearly all actives have a fitted effect of over 65% in size
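Cell-free enzyme assay, 10nM P. pyralis luciferase, luciferin and ATP each at 10uM. Inhibition profiled over a 6-point titration, read as luminescence.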
hNpr1 antagonist: Natriuretic polypeptide receptor (hNpr1) antagonism - Primary qHTS. Potency, µM (highest dose often 46.3 µM), inactives show at the highest dose activity change, negative = inhibition, usual class: inhibitors. HEK293 hNpr1 GloSensor cGMP, ANP-stimulated luminescence. AID 1347048, 2019. Atrial natriuretic peptide receptor 1 (Homo sapiens), P16066. hit rate 1.6% among 76,000; calls by dose curve; also: nearly all actives have a fitted effect of over 60% in size
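HEK293 cells stably expressing human Npr1 and cGMP GloSensor pGS-40F, loaded 2 h with 2% GloSensor reagent, given compound 30 min at room temperature. Luminescence read before and 20 min after 0.1 nM hNppA.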
3T3 cytotox: Cytotoxic Profiling in NIH 3T3 Cell Line of Diverse Libraries Using Quantitative High-Throughput Screening | NIH 3T3 viability, CellTiter-Glo ATP luminescence, 48-72 h | Potency, µM (series often up to 96.7 µM), without a hit: top-dose activity change, negative = cytotoxicity, usual class: inhibitors | hit rate 4.3% among 94,000 | AID 1345082, 2018; also: nearly all actives have a fitted effect of over 55% in size
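Cells were seeded at 400 per well, treated with pin-transferred compound, and kept 48 or 72 hr at 37 °C before CellTiter-Glo addition and luminescence imaging of cellular ATP.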
HEK293 tox: Cytotoxic Profiling in HEK 293 Cell Line of Diverse Libraries Using Quantitative High-Throughput Screening; HEK 293 viability, ATP luminescence (CellTiter-Glo), 48-72 h; Potency, µM (series often up to 115 µM), inactives show at the highest dose activity change, negative = cytotoxicity, actives largely listed as inhibitors; hit rate 6.6% among 94,000; AID 1345083, 2018; also: nearly all actives have a fitted effect of over 60% in size
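Luminescence from cellular ATP, measured with CellTiter-Glo, indicates HEK 293 viability. Cells plated at 250 cells/well are treated with compound for 48 or 72 hr at 37 degree Celsius before reagent addition.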
An asterisk follows results filed as active; i = inactive; ? = inconclusive; / = not tested or not shown; ! = a repeat was not active; [ ] = remark or other dose. Unless noted, calls follow the shape of the dose curve; as a rule, active = well fitted curve in the direction sought with a large enough effect; inconclusive = small, poorly fitted or top-dose-only effect, or another doubt; inactive = no such curve, though single readings can be large; an effect the other way counts as inactive or inconclusive. % is scaled to controls: 0 for no effect and ±100 for the full control effect; potency is read from the fitted curve at half-maximal effect.

SMILES | GPT2 inh | Luciferase inh | hNpr1 antagonist | 3T3 cytotox | HEK293 tox
O=C(Nc1ccc2n(c1=O)C[C@H]1C[C@@H]2CN(C(=O)Nc2ccc(F)cc2)C1)c1ccccc1 | i | i | 1% | 22µM* | -6%
Cc1oc2ccn(Cc3cccc(F)c3)c(=O)c2c1C(=O)NCC1CCCCC1 | 4% | i | -16% | 40µM* | 40µM*
C=CCOc1cc(C)c2c(c1C)[C@H](O)C([C@H](C)C(=O)NCCOC)CC2 (stereo partly drawn) | 4%[88.5 µM] | i | 7%[70.6 µM] | 0%[174 µM] | -6%[172 µM]
O=C(Nc1cc(-c2ccccn2)nn1-c1ccccc1)c1cccc(Br)c1 | -9% | / | / | ? | ?
O=[S+]([O-])(NCC1CN(Cc2ccc3[nH]ccc3c2)CC12CN(c1ccccc1)C2)c1ccccc1 (stereo not drawn) | ? | i | 3% | 22µM* | 22µM*
CN(C)c1ccc(C(=O)N2CCCC(COc3ccccc3C(=O)N3CCCC3)C2)cc1 (stereo not drawn) | i | i | 1% | -29% | ?
O=C(NCCc1cccs1)C1CCN(C(=O)c2ncn3c2COC(c2ccc(F)cc2)C3)CC1 (stereo not drawn) | -5% | i | -2% | i | -2%
COc1ccc(-c2cc(C(=O)N3CCOCC3)c3cnn(C)c3n2)cc1 | 0% | / | / | 3% | -5%
CN(Cc1ccc2ncccc2c1)C(=O)c1ccc(C2CCNC2)cc1 (stereo not drawn) | i | i | 0% | -25% | ?
Cn1ncc2c(C(=O)NCC(=O)c3ccccc3)cc(-c3ccccc3F)nc21 | / | / | / | -6% | ?
CCc1nc2c(c(-c3ccc(OC)cc3)n1)CCN([S+](=O)([O-])c1ccccc1)CC2 | -3% | / | / | ? | 1%
COc1ccccc1CNC(=O)CNC(=O)c1cccc(-c2ccc(C(F)(F)F)cc2)c1 | -5% | / | / | ? | 35µM*
COc1ccc(-c2noc([C@@H]3Cc4nc[nH]c4CN3Cc3ccc(C)cc3)n2)cc1 | 3%[88.5 µM] | 63µM* | -25%[70.6 µM] | ? | 89µM*
Cc1cn2nc(C(=O)NCc3ccccc3F)cc2c(=O)[nH]1 | 2% | ? | 9% | -5% | -2%
FC(F)(F)c1cccc(C2=NOC3(CCCN(Cc4cccc5ccccc45)C3)C2)c1 (stereo not drawn) | i | i | 8% | ? | ?
Cc1ccccc1-c1nccc2c(=O)cc(-c3ccncc3)oc12 | -9%[88.5 µM] | i | 6%[70.6 µM] | ? | 100µM*
CN(C(=O)Cn1cccc1-c1nc(-c2ccccc2)no1)c1ccc(F)cc1 | ? | i | 3% | -25% | -9%
CC(C)N(Cc1cn(Cc2ccccc2)nc1-c1cc2ccccc2o1)CC1CCC(=O)N1 (stereo not drawn) | ? | i | 0% | -6% | 2%
CCc1cccc2c(C(CC(=O)NCCc3ccc(OC)c(OC)c3)c3cccc(OC)c3)c[nH]c12 (stereo not drawn) | i | i | -15% | ? | 25µM*
CCNC(=O)NC[C@H]1COCc2nc3cc(C(=O)OC)ccc3n21 | i | i | -1%[70.6 µM] | -3%[138 µM] | 0%[172 µM]
CO[C@H]1CN(C2CCN(C(=O)c3noc(C)c3Cn3cccn3)CC2)[C@H]1c1cccnc1 | i | / | / | -4% | i
O=C(NCc1ccc(F)cc1)c1cn2cc(-c3ccccc3)sc2n1 | -14%[88.5 µM] | / | / | ? | 79µM*
O=C(C1CC1)N1CCn2c(nnc2[C@@H]2C[C@@H](O)CN2Cc2ccccc2)C1 | -1% | i | 3% | -8% | 0%
CC(=O)N1CCN(C(=O)c2cc(-c3ccccc3C(F)(F)F)nc3c2cnn3C)CC1 | / | / | / | -14% | 1%
Cc1cccc(-c2cccc(CN3CCC(N[S+](=O)([O-])c4c(C)noc4C)CC3)c2)c1 | -12% | / | / | 32µM* | 28µM*
SMILES | GPT2 inh | Luciferase inh | hNpr1 antagonist | 3T3 cytotox | HEK293 tox
N#Cc1cccc(CN2CC[C@@H]3OCC(=O)N(Cc4c[nH]c5ccccc45)[C@H]3CC2)c1 | 2%[88.5 µM] | i | -9%[70.6 µM] | ? | 100µM*
c1ccc2c(N3CCN(Cc4cc5n(n4)CCNC5)CC3)nsc2c1 | -20% | i | 4% | ? | 40µM*
O=C1NCCCCCCN(Cc2ccncc2)[C@@H]2CN(C(=O)C3CCCCC3)CC[C@@H]12 | i | i | 5% | ? | 45µM*
O=C(c1cccc(F)c1)N1CCC2(CC1)CC(N(Cc1ccc(F)cc1)C1CC1)CCO2 (stereo not drawn) | 5% | i | 2% | ? | ?
COc1ccc(-c2cnc3[nH]cc(CC(=O)N4CCOCC4)c3c2)cn1 | ? | ? | -27%[70.6 µM] | 25µM* | ?
Cc1ccc(NC(=O)c2cn3cc(-c4ccc(C)cc4)sc3n2)cc1 | i | / | / | -15% | -11%
Cn1ncc2c(C(=O)NCc3ccccc3)cc(-c3cccc(F)c3)nc21 | / | / | / | ? | 40µM*
COCCn1c(=O)c(C(=O)N2CCN([S+](=O)([O-])c3ccc(C)cc3)CC2)nc2cccnc21 | -3% | / | / | 5% | i
O=c1c2c(n(Cc3cccnc3)n1CCc1ccccc1)CN(CC1CC1)CC2 | -13%[88.5 µM] | i | 3%[70.6 µM] | 40µM* | i
O=C(NCCN1CCc2ccccc2C1)c1cccc2c1CCN2C(=O)C1CC1 | -9% | i | 7% | ? | -26%
COc1ccc(-c2noc(Nc3cc(C)ccc3OC)n2)cc1 | i | 18µM* | -6% | ? | ?
CC(=O)NC[C@@H]1C=C(C)[C@H](Cc2nc3ccccc3n2C)C[C@H]1C(C)C | 1%[88.5 µM] | i | ? | 79µM* | 35µM*
O=C(CCc1c[nH]c2ccccc12)N1CCC[C@H](n2c(=O)n(CC3CC3)c3cccnc32)C1 | -9% | i | -3% | ? | 79µM*
COc1ccccc1-c1ccc(C(=O)N2CCC(C(=O)NCc3ccc(C(F)(F)F)cc3)CC2)cc1 | i | / | / | ? | 35µM*
CN(C)CCNC(=O)c1ccc2c(c1)C1(CCCN(CC3CC3)C1)CN2C (stereo not drawn) | -7%[88.5 µM] | i | -1%[70.6 µM] | 89µM* | ?
CN(Cc1ccccc1)C(=O)C[C@@H]1CCNC[C@@H]1Cc1cc(-c2ccccc2)on1 | 4%[88.5 µM] | i | -30%[70.6 µM] | 10µM* | 25µM*
CC1=C[C@@H](CNC(=O)COCC(=O)O)[C@H](C(C)C)C[C@H]1Cc1nc2c(C)cccc2[nH]1 | i | i | -5%[70.6 µM] | -11%[174 µM] | -22%[172 µM]
CC(C)(C)c1ccnc(N[C@H]2CO[C@H]3[C@@H]2OC[C@@H]3NC(=O)NCc2ccccc2)n1 | ? | i | -23%[70.6 µM] | ? | 89µM*
COc1cccc(NC(=O)N2CCC(c3cc(-c4cccc(C)c4)n[nH]3)CC2)c1 | -13% | i | -24% | 40µM* | ?
Cc1noc(C)c1[S+](=O)([O-])N1CCC(c2nn(-c3ccccc3)c(=O)[nH]2)CC1 | i | i | -4% | ? | ?
CCOC(=O)c1ccc(N2CCN(C(=O)C3=CC(C)(C)COc4ccc(OC)cc43)CC2)cc1 | / | / | / | ? | 35µM*
Cc1oc2ccn(Cc3ccccc3F)c(=O)c2c1C(=O)NCc1cc(F)cc(F)c1 | i | i | -4% | ? | 35µM*
